In PubChem BioAssay (NCATS):
Inconclusive results are not listed. Calls of active or inactive are those of the source. Unless noted, calls come from the whole dose curve.

Experiments:
[1] = Primary qHTS for inhibitors of SARS-S pseudo-typed particle cell entry (AID 1479145); settings: SARS-S pseudotyped particle cell entry, luciferase reporter; series mostly up to 57.1 µM; note: nearly all actives have a fitted effect of over 45% in size; note: potency is the fitted concentration of half-maximal effect
[2] = Primary qHTS for Huh7 cytotoxicity: counterscreen for inhibitors of MERS-S pseudotyped particle cell entry (AID 1479147); settings: cell viability read-out; series mostly up to 57.1 µM
[3] = Primary qHTS for inhibitors of MERS-S pseudo-typed particle cell entry (AID 1479149); settings: MERS-S pseudotyped particle entry, luciferase; series mostly up to 57.1 µM; note: nearly all actives have a fitted effect of over 60% in size
[4] = Primary qHTS for Vero E6 cytotoxicity: counterscreen for inhibitors of SARS-S pseudo-typed particle cell entry (AID 1479150); settings: cell viability; series mostly up to 57.1 µM
[5] = Validation qHTS assay for inhibitors of Activation Induced Cytidine Deaminase (AID): UDG Counterscreen signal (AID 1347427; active = well fitted curve in the direction sought with a large enough effect; an effect the other way counts as inactive or inconclusive); settings: biochemical UDG counterscreen, fluorescence signal; series mostly up to 115 µM
In short: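 Fluorescence at 560 nm excitation, 665 nm emission reports UDG signal after 250 mM NaOH (2x) addition and 30 min. Enzymes (AID 1 uM, UDG 2 U/mL, at 4/3x) preincubated 10 min with compound, then 4 h with 4x 250 nM DJC20/DJC23 substrate at room temperature.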

[6] = target: Protein phosphatase 1D (Homo sapiens) (UniProt O15297); assay: RapidFire Mass Spectrometry qHTS Assay for Modulators of WT P53-Induced Phosphatase 1 (WIP1) (AID 1347424; active = well fitted curve in the direction sought with a large enough effect; an effect the other way counts as inactive or inconclusive;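 note: amount of dephosphorylated VEPPL-S-QETFS peptide product formed by WIP1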; note: potency is the fitted concentration of half-maximal effect); settings: WIP1 dephosphorylation of phosphopeptide, RapidFire MS; series mostly up to 128 µM
Protein phosphatase 1D (Homo sapiens), sequence (O15297 whole entry, looked up): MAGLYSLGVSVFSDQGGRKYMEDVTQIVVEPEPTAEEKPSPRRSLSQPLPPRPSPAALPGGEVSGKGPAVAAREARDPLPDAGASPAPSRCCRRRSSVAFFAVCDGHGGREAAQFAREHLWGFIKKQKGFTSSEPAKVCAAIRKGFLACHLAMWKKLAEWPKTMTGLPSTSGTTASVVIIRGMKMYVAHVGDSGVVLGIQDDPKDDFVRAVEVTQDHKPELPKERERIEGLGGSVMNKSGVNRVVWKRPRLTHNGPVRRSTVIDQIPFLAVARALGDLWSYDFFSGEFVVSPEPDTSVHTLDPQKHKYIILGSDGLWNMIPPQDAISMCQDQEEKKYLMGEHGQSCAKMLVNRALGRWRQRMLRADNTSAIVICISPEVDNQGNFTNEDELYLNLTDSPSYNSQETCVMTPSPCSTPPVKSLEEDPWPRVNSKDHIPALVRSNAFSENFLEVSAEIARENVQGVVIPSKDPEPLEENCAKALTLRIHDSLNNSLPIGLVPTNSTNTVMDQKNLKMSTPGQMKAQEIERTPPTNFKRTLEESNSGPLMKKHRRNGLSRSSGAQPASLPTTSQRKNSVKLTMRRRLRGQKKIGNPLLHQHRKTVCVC
In short: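 Mass-spectrometric measurement of dephosphorylated peptide after a 5 min room-temperature reaction of 10 nM WIP1 with 2 uM phosphopeptide, following 1 h compound preincubation in 30 mM MgCl2 buffer.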

[7] = Primary qHTS for inhibitors of La Crosse Virus (LACV) - induced cell death in SH-SY5Y cells (AID 1508616; active = well fitted curve in the direction sought with a large enough effect; an effect the other way counts as inactive or inconclusive;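 note: top concentration of the series differs between compounds; higher means more rescue of cells from virus-induced death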); settings: SH-SY5Y LACV cytopathicity rescue, ATP luminescence, 6 d; series mostly up to 9.63 µM
In short: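 Cytopathicity rescue screen: compounds pinned onto SH-SY5Y cells, which are then infected with LACV (MOI 0.01) and held 6 days at 37C. Percent activity is scaled between infected DMSO control and uninfected DMSO control.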

[8] = target: Calcium and integrin-binding protein 1 (Homo sapiens) (UniProt Q99828); assay: Primary qHTS for Identification of Calcium Integrin Binding Protein 1 (CIB1) Competitor (AID 1508620; active = well fitted curve in the direction sought with a large enough effect; an effect the other way counts as inactive or inconclusive;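 note: GST tagged CIB1 binding a fluorescein labelled alphaIIb integrin peptide tracer; top concentration of the series differs between compounds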); settings: CIB1-GST / FITC-alphaIIb peptide fluorescence polarization; series mostly up to 57.7 µM
Calcium and integrin-binding protein 1 (Homo sapiens), sequence (Q99828 whole entry, looked up): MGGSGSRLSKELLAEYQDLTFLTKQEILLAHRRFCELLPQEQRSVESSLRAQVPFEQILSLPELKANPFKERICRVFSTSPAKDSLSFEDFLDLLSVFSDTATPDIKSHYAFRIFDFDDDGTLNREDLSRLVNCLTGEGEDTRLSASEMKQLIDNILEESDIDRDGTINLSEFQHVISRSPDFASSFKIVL
In short: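 Fluorescence polarization competition: CIB1-GST (1 uM final) preincubated with compound 15 min at room temperature, then FITC-labeled alphaIIb peptide (100 nM final) added for another 15 min. Polarization read at Ex 480/Em 540.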

[9] = Counterscreen qHTS for small molecule stabilizers of the endoplasmic reticulum resident proteome: GLuc-NoTag assay (AID 1508627; active = well fitted curve in the direction sought with a large enough effect; an effect the other way counts as inactive or inconclusive); settings: Gaussia luciferase NoTag secretion counterscreen, luminescence, thapsigargin 100 nM for final 4 h; series mostly up to 76.4 µM
In short: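 Secreted GLuc lacking the SERCaMP modification is measured in SH-SY5Y cells exposed to compound for 19 h and then to thapsigargin (100 nM, 4 h) to deplete ER calcium; hits retested at 11 concentrations, up to 76.6 uM.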

[10] = Confirmatory qHTS for small molecule stabilizers of the endoplasmic reticulum resident proteome: Secreted ER Calcium Modulated Protein (SERCaMP) assay (AID 1508628; active = well fitted curve in the direction sought with a large enough effect; an effect the other way counts as inactive or inconclusive; note: potency is the fitted concentration of half-maximal effect; nearly all actives have a fitted effect of over 40% in size); settings: SERCaMP secreted luciferase ER calcium/proteostasis reporter; series mostly up to 76.3 µM
In short: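 GLuc-SERCaMP-expressing SH-SY5Y cells, pretreated 16 h with compound, are challenged with thapsigargin to empty ER calcium stores; after 4 h, coelenterazine is added directly to the medium and luminescence is imaged.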

Measured: Potency

[O-][n+]1cccc(/C(Cl)=N/OC[C@@H](O)CN2CCCCC2)c1
inactive: [1] | [2] | [3] | [4]

CCOc1cc(NC(C)=O)ccc1C(=O)OC
inactive: [1] | [2] | [3] | [4]

CC(C)(C)NCC(O)c1ccc(O)c(CO)c1 (stereo not drawn)
inactive: [1] | [2] | [3] | [4]

COc1c(N2CCNC(C)C2)c(F)cc2c(=O)c(C(=O)O)cn(C3CC3)c12 (stereo not drawn)
inactive: [1] | [2] | [3] | [4]

CCCCCCCCCCCCCC(=O)OC(C)C
inactive: [1] | [2] | [3] | [4]

CCCCCCCCCCC(CO)CCCCCCCC (stereo not drawn)
inactive: [1] | [2] | [3] | [4]

CC(C)(C)c1nnc(NS(=O)(=O)c2ccccc2)s1
inactive: [1] | [2] | [3]

CNCc1ccc(-c2[nH]c3cc(F)cc4c3c2CCNC4=O)cc1
inactive: [1] | [2] | [3] | [4]

CN1CCN(c2c(F)cc3c(=O)c(C(=O)O)cn4c3c2OCN4C)CC1
inactive: [1] | [2] | [3] | [4]

N[C@H]1C(O)O[C@H](CO)[C@@H](O)[C@@H]1O (stereo partly drawn)
inactive: [1] | [2] | [3] | [4]

Cc1c(C(=O)c2cccc3ccccc23)c2cccc3c2n1[C@H](CN1CCOCC1)CO3
inactive: [5]

CS(=O)(=O)c1ccc(C(=O)Nc2ccc(Cl)c(-c3ccccn3)c2)c(Cl)c1
inactive: [1] | [2] | [3] | [4]

O=C(O)c1ccccn1
inactive: [1] | [2] | [3] | [4]

CC[N+](C)(CC)CCOC(=O)C(O)(c1ccccc1)C1CCCCC1 (stereo not drawn)
inactive: [1] | [2] | [3] | [4]

CCN1CCN(c2cc3c(cc2F)c(=O)c(C(=O)O)cn3C2CC2)CC1
inactive: [1] | [2] | [3] | [4]

CCCCCCCC(=O)OCC(O)CO (stereo not drawn)
inactive: [1] | [2] | [3] | [4]

NCCS
inactive: [1] | [2] | [3] | [4]

CC(C[N+](C)(C)C)OC(N)=O (stereo not drawn)
inactive: [1] | [2] | [3] | [4]

Cn1c(NCCN(CCO)CCCc2ccc([N+](=O)[O-])cc2)cc(=O)n(C)c1=O
inactive: [1] | [2] | [3] | [4]

CC(=O)Nc1ccc(O)cc1
inactive: [1] | [2] | [3] | [4]

O=C(Nc1cccc(C2=NCCN2)c1)Nc1cccc(C2=NCCN2)c1
inactive: [1] | [2] | [3] | [4]

COc1ccccc1O
inactive: [1] | [2] | [3] | [4]

C/C(=C1\CCOC(=O)S1)N(C=O)Cc1cnc(C)nc1N
inactive: [1] | [2] | [3] | [4]

C=CCNC(N)=S
inactive: [1] | [2] | [3] | [4]

O=C(O)CNC(=O)CNC(=O)CNC(=O)CSC(=O)c1ccccc1
inactive: [1] | [2] | [3] | [4]

COc1ncnc(NS(=O)(=O)c2ccc(N)cc2)c1OC
inactive: [1] | [2] | [3] | [4]

CN1[C@@H]2CC[C@H]1CC(OC(=O)C(O)c1ccccc1)C2 (stereo partly drawn)
inactive: [1] | [2] | [3] | [4]

CCCCCCCCCC(CC)c1ccc(S(=O)(=O)O)cc1 (stereo not drawn)
inactive: [7] | [8]
active: [6] 1 µM

Nc1ccc(N=Nc2ccccc2)cc1
active: [10] 44.7 µM
inactive: [6] | [8] | [9]

C[C@@H]1CN(c2c(F)c(N)c3c(=O)c(C(=O)O)cn(C4CC4)c3c2F)C[C@H](C)N1
inactive: [1] | [2] | [3] | [4]

CC(=O)N[C@@H](CCC(N)=O)C(=O)O
inactive: [1] | [2] | [3] | [4]

CO/C=C(/C(=O)OC)c1ccccc1Oc1cc(Oc2ccccc2C#N)ncn1
inactive: [6] | [7] | [8]

CC1=NN(c2ccccc2)C(=O)C1
inactive: [1] | [2] | [3] | [4]

Cc1nnc(C(C)C)n1C1CC2CCC(C1)N2CC[C@H](NC(=O)C1CCC(F)(F)CC1)c1ccccc1 (stereo partly drawn)
inactive: [2] | [3] | [4]

N#C/C(=C1\SCC(c2ccccc2Cl)S1)n1ccnc1 (stereo not drawn)
inactive: [1] | [2] | [3] | [4]

NC(CO)C(=O)NNCc1ccc(O)c(O)c1O (stereo not drawn)
inactive: [1] | [2] | [3] | [4]

CNC(=O)c1ccc(N2C(=S)N(c3ccc(C#N)c(C(F)(F)F)c3)C(=O)C2(C)C)cc1F
inactive: [2] | [4]
active: [1] 8.91 µM

CC(C)(C)C(O)/C=C/c1ccc2c(c1)OCO2 (stereo not drawn)
inactive: [2] | [3] | [4]
